The values that follow come from ChEMBL document CHEMBL1961873, “Compounds: GSK PKIS; Assays: Nanosyn kinase panel” (2012).

Structures are written as SMILES.
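Note: reported value is a mean MARK4 inhibition at 1 µM, taken from the GSK PKIS screening set.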

The test concerns the target T1, MAP/microtubule affinity-regulating kinase 4 (Homo sapiens) (UniProt Q96L34).
T1 sequence (whole entry): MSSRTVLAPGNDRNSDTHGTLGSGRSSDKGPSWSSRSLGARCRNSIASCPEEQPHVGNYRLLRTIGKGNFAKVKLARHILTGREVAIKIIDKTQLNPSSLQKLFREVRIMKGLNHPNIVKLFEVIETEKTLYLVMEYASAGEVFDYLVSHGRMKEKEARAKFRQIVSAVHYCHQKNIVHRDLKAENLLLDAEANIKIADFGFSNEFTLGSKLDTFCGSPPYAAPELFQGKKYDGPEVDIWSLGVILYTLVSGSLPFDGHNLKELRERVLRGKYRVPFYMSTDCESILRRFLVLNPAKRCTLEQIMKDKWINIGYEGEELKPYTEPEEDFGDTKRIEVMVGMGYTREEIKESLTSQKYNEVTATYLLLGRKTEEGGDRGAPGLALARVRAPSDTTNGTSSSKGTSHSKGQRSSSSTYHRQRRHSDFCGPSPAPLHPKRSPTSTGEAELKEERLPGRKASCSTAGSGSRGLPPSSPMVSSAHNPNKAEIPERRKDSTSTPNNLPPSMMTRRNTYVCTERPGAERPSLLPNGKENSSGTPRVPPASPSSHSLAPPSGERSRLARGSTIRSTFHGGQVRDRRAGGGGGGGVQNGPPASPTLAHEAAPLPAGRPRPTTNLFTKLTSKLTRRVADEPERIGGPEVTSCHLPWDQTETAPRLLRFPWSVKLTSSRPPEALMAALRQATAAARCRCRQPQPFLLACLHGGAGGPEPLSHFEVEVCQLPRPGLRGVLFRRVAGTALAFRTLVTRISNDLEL
Particulars: at 1 µM.
By inhibition is commonly meant the relative decrease from the control value, in per cent. Take `CCS(=O)(=O)c1ccc(OC)c(Nc2ncc(-c3cccc(-c4ccccc4F)c3)o2)c1`: the inhibition worked out at 1.22%.

For the compound `C/C(Nc1ccc(S(N)(=O)=O)cc1)=C1/C(=O)Nc2ccccc21`, the inhibition was found to be 28.2%.

On to `CN(C)CCOc1ccc(-c2cc(-c3ccc4c(c3)CCC4=NO)c(-c3ccncc3)o2)cc1`, for which the inhibition is 0.68%.

Turning to `CCc1cccc(CC)c1/C=C/c1cncc(C(=O)NC)c1`, the inhibition was found to be 1.03%.

In the case of `COc1ccc2cc(-c3c(-c4ccncc4)nc(-c4ccc(S(C)(=O)=O)cc4C)n3C)ccc2c1`, the inhibition turned out to be 1.32%.

For the compound `CCS(=O)(=O)c1ccc(OC)c(Nc2ncc(-c3ccccc3Cl)o2)c1`, the inhibition turned out to be 0.41%.

Consider `COc1cc2ncn(-c3cc(OCCc4ccccc4)c(C(N)=O)s3)c2cc1OC`, for which the inhibition was 0.86%.

`CN1CCN(CCCNc2nc3ccc(Oc4ccc(NC(=O)Nc5cc(C(F)(F)F)ccc5F)cc4)cc3[nH]2)CC1`: the inhibition was determined as 2.34%.

For `Cc1ccc(NC(=O)c2ccoc2)cc1-c1ccc(C(=O)NCC2CC2)cc1`, the inhibition came to 0.19%.

Consider `COc1ccc2cc(-c3c(-c4ccncc4)nc(-c4ccc([S+](C)[O-])cc4C)n3C)ccc2c1` (centres undefined), for which the inhibition was -0.24%.

For the compound `O=C(NCC1CC1)c1ccc(-c2cccc(C(=O)NC3CC3)c2)cc1`, the inhibition was 0.47%.

As for `O=C(Nc1n[nH]c2cc(-c3cc(F)ccc3F)ccc12)C1CC1`, the inhibition was determined as 5.44%.

For the compound `COc1cc(N2CCN(C(C)C)CC2)ccc1Nc1nc(Nc2ccc(F)cc2C(=O)NC[C@@H](O)CO)c2cc[nH]c2n1`, the inhibition came out at 2.9%.

For the compound `NC(=O)c1cc(-c2ccncc2)cc(-c2ccccc2)c1N`, the inhibition was determined as 1.61%.

For the compound `Fc1ccc(-c2ncn(C3CCNCC3)c2-c2ccnc(Oc3ccc4c(c3)OCO4)n2)cc1`, the inhibition worked out at 3.33%.

For the compound `FC(F)(F)c1cccc(Nc2nccc(-c3cnn4nc(-c5ccccc5)ccc34)n2)c1`, the inhibition came out at 1.01%.

Turning to `COc1cc2ncn(-c3cc(OCc4ccccc4C(F)(F)F)c(C(C)=O)s3)c2cc1OC`, the inhibition is 2.91%.

With `Fc1ccc(-c2ncn(CCCN3CCOCC3)c2-c2ccncc2)cc1`, the inhibition came to 0.72%.

Turning to `NS(=O)(=O)c1ccc(Nc2cc(-c3ccc(O)c(F)c3)n[nH]2)cc1`, the inhibition turned out to be 11.7%.

As to `CN(C)CCCNc1nccc(-c2c(-c3ccc(F)cc3)nn3cc(C(F)(F)F)ccc23)n1`, the inhibition is 2.72%.

In the case of `Fc1ccc(-c2c(-c3ccncc3)nc3n2CCS3)cc1`, the inhibition was 2.25%.

For the compound `O=C(Nc1n[nH]c2nc(-c3ccco3)ccc12)C1CC1`, the inhibition was 0.56%.

For the compound `C[C@@H](Oc1cc(-n2cnc3ccc(OCC4CCN(C)CC4)cc32)sc1C(N)=O)c1ccccc1Cl`, the inhibition stood at 23.9%.

`c1ccc(-c2n[nH]cc2-c2ccnc(-c3ccc(OCCN4CCOCC4)cc3)c2)nc1`: the inhibition was 5.04%.

`O=C1Nc2ccccc2/C1=C/Nc1ccc(-n2cncn2)cc1`: the inhibition was 17.9%.

Take `c1ccc(Oc2ccc(Nc3ncc(-c4ccccc4)o3)cc2)cc1`: the inhibition came to 0.55%.

Regarding `CCN(CC)Cc1ccc(Nc2nccc(-c3cnn4ncccc34)n2)cc1`, the inhibition was found to be 18.9%.

As for `Cc1ccc(C(=O)NC(C)C)cc1-c1ccc(C(=O)NCC2CC2)cc1`, the inhibition stood at 0.5%.

With `COc1cc2ncn(-c3cc(OCc4cccs4)c(C(N)=O)s3)c2cc1OC`, the inhibition came out at 9.4%.

As to `O=C(Nc1ccc(Oc2ccc3[nH]c(NC(=O)c4ccccc4)nc3c2)cc1)Nc1cc(C(F)(F)F)ccc1F`, the inhibition was found to be 3.1%.

With `COc1ccc(-c2ccc3c(NC(=O)C4CC4)n[nH]c3n2)cc1`, the inhibition is -0.43%.

With `COc1cc(Nc2ncc3c(C)nc(-c4cccc(C(F)(F)F)c4)n3n2)cc(OC)c1OC`, the inhibition was 7.81%.

In the case of `Fc1ccc(-c2ncn(C3CCNCC3)c2-c2ccnc(Oc3ccc(F)c(F)c3)n2)cc1`, the inhibition was determined as 4.5%.

Consider `NS(=O)(=O)c1ccc(N/N=C2\C(=O)Nc3ccc(C(=O)NCCCn4ccnc4)cc32)cc1`, for which the inhibition was 14.6%.
